# The supplement of paper PMC8728848
# The entries come from a sample that favours the strongest signals as a whole.
# Legend:
# Experiment in all cases: glycan array binding signal (z-score within array); higher = stronger binding
# Settings in all cases: glycan notation: IUPAC condensed, linker removed
# [1] = target: 3dGal(b1-3)[Fuc(a1-4)]Glc
# Summary of the method: (§1)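 The Consortium for Functional Glycomics database supplied 3228 glycan arrays, of which those lacking an available protein sequence were dropped. The binding signal, a within-array Z-score, was averaged across arrays of the same protein sequence and across linkers. Negative scores can be read as non-binding.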
# [2] = target: Ara(a1-5)Ara(a1-5)Ara(a1-5)Ara(a1-5)Ara(a1-5)Ara(a1-5)Ara
# Summary of the method: as §1
# Fuc(a1-6)GlcNAc = target: Fuc(a1-6)GlcNAc
# Summary of the method: as §1
# [3] = target: Gal(b1-3)GalNAc(b1-4)[Neu5Ac(a2-3)]Gal(b1-4)Glc
# Summary of the method: as §1
# Gal(b1-3)GlcNAc = target: Gal(b1-3)GlcNAc
# Summary of the method: as §1
# [4] = target: Gal(b1-3)GlcNAc(b1-3)[Fuc(a1-3)[Gal(b1-4)]GlcNAc(b1-6)]Gal(b1-4)]GlcNAc(b1-6)[Gal(b1-4)]GlcNAc(b1-3)]Gal(b1-4)Glc
# Summary of the method: as §1
# Gal3S(b1-4)GlcNAc = target: Gal3S(b1-4)GlcNAc
# Summary of the method: as §1
# Glc(a1-2)Glc(a1-2)Glc = target: Glc(a1-2)Glc(a1-2)Glc
# Summary of the method: as §1
# Glc(a1-4)Glc(a1-6)Glc = target: Glc(a1-4)Glc(a1-6)Glc
# Summary of the method: as §1
# Glc(a1-6)Glc(a1-6)Glc = target: Glc(a1-6)Glc(a1-6)Glc
# Summary of the method: as §1
# [5] = target: Glc(b1-3)Glc(b1-3)Glc(b1-3)Glc(b1-3)Glc(b1-3)Glc(b1-3)Glc(b1-3)Glc(b1-3)Glc(b1-3)Glc(b1-3)Glc
# Summary of the method: as §1
# [6] = target: Glc(b1-3)Glc(b1-3)Glc(b1-3)Glc(b1-3)Glc(b1-3)Glc(b1-3)Glc(b1-3)Glc(b1-3)Glc(b1-3)Glc(b1-3)Glc(b1-3)Glc
# Summary of the method: as §1
# [7] = target: Glc(b1-3)Glc(b1-3)Glc(b1-3)Glc(b1-3)Glc(b1-3)Glc(b1-3)Glc(b1-3)Glc(b1-3)Glc(b1-3)Glc(b1-3)Glc(b1-3)Glc(b1-3)Glc
# Summary of the method: as §1
# Glc(b1-3)Glc(b1-4)Glc = target: Glc(b1-3)Glc(b1-4)Glc
# Summary of the method: as §1
# [8] = target: Glc(b1-3)Glc(b1-4)Glc(b1-4)Glc
# Summary of the method: as §1
# [9] = target: Glc(b1-4)Glc(b1-4)Glc(b1-4)Glc(b1-4)Glc(b1-4)Glc(b1-4)Glc(b1-4)Glc(b1-4)Glc(b1-4)Glc(b1-4)Glc
# Summary of the method: as §1
# GlcA(b1-3)Gal = target: GlcA(b1-3)Gal
# Summary of the method: as §1
# [10] = target: GlcA3S(b1-3)Gal(b1-4)GlcNAc(b1-3)Gal(b1-4)Glc
# Summary of the method: as §1
# GlcNAc(b1-3)Gal(b1-4)Glc = target: GlcNAc(b1-3)Gal(b1-4)Glc
# Summary of the method: as §1
# [11] = target: Man(a1-2)Man(a1-2)Man(a1-3)[Man(a1-2)Man(a1-6)[Man(a1-3)]Man(a1-6)]Man(b1-4)GlcNAc(b1-4)GlcNAc
# Summary of the method: as §1
# [12] = target: Man(b1-4)Man(b1-4)Man(b1-4)Man(b1-4)Man
# Summary of the method: as §1
# [13] = target: Neu(a2-3)Gal(b1-4)[Fuc(a1-3)]GlcNAc(b1-3)Gal(b1-4)Glc
# Summary of the method: as §1
# [14] = target: Neu5Ac(a2-3)Gal(b1-3)GalNAc(b1-4)[Neu5Ac(a2-3)]Gal(b1-4)Glc
# Summary of the method: as §1
# [15] = target: Neu5Ac(a2-3)Gal(b1-3)GlcNAc(b1-3)Gal(b1-4)Glc
# Summary of the method: as §1
# [16] = target: Neu5Ac(a2-3)Gal(b1-3)[Neu5Ac(a2-6)]GalNAc
# Summary of the method: as §1
# [17] = target: Neu5Ac(a2-3)Gal(b1-4)GlcNAc6S(b1-3)Gal6S(b1-3)GlcNAc6S
# Summary of the method: as §1
# [18] = target: Neu5Ac(a2-3)Gal(b1-4)[Fuc(a1-3)]GlcNAc(b1-3)Gal
# Summary of the method: as §1
# [19] = target: Neu5Ac(a2-6)Gal(b1-4)GlcNAc(b1-2)Man(a1-3)[Neu5Ac(a2-6)Gal(b1-4)GlcNAc(b1-2)Man(a1-6)]Man(b1-4)GlcNAc(b1-4)GlcNAc
# Summary of the method: as §1
# [20] = target: Neu5Ac(a2-6)Gal(b1-4)GlcNAc(b1-3)[Neu5Ac(a2-6)Gal(b1-4)GlcNAc(b1-6)]Gal(b1-4)Glc
# Summary of the method: as §1
binder,measurement,setting,value
"Dectin-1 (Mus musculus), Q6QLQ4 (protein) GHNSGRNPEEKDNFLSRNKENHKPTESSLDEKVAPSKASQTTGGFSQPCLPNWIMHGKSCYLFSFSGNSWYGSKRHCSQLGAHLLKIDNSKEFEFIESQTSSHRINAFWIGLSRNQSEGPWFWEDGSAFFPNSFQVRNTAPQESLLHNCVWIHGSEVYNQICNTSSYSICEKEL",glycan array binding signal (z-score),[1],0.092
same,glycan array binding signal (z-score),[2],-0.064
same,glycan array binding signal (z-score),Fuc(a1-6)GlcNAc,-0.091
same,glycan array binding signal (z-score),[3],-0.091
same,glycan array binding signal (z-score),Gal(b1-3)GlcNAc,-0.088
same,glycan array binding signal (z-score),[4],0.102
same,glycan array binding signal (z-score),Gal3S(b1-4)GlcNAc,-0.071
same,glycan array binding signal (z-score),Glc(a1-2)Glc(a1-2)Glc,-0.135
same,glycan array binding signal (z-score),Glc(a1-4)Glc(a1-6)Glc,0.413
same,glycan array binding signal (z-score),Glc(a1-6)Glc(a1-6)Glc,-0.113
same,glycan array binding signal (z-score),[5],1.33
same,glycan array binding signal (z-score),[6],5.34
same,glycan array binding signal (z-score),[7],13.4
same,glycan array binding signal (z-score),Glc(b1-3)Glc(b1-4)Glc,-0.135
same,glycan array binding signal (z-score),[8],-0.135
same,glycan array binding signal (z-score),[9],0.216
same,glycan array binding signal (z-score),GlcA(b1-3)Gal,-0.06
same,glycan array binding signal (z-score),[10],-0.078
same,glycan array binding signal (z-score),GlcNAc(b1-3)Gal(b1-4)Glc,-0.029
same,glycan array binding signal (z-score),[11],-0.004
same,glycan array binding signal (z-score),[12],-0.113
same,glycan array binding signal (z-score),[13],-0.091
same,glycan array binding signal (z-score),[14],-0.039
same,glycan array binding signal (z-score),[15],-0.091
same,glycan array binding signal (z-score),[16],-0.069
same,glycan array binding signal (z-score),[17],-0.054
same,glycan array binding signal (z-score),[18],-0.091
same,glycan array binding signal (z-score),[19],-0.091
same,glycan array binding signal (z-score),[20],-0.091
